Holding throughout (assay): NCI-60 one-dose screen, 48 h (100 = growth as untreated, 0 = no growth, -100 = all killed)
Common to all, as to details: 10 µM

In experiment [1] the test system is DU-145 prostate.
Experiment [2] deals with K-562 leukemia.
Experiment [3] concerns MALME-3M melanoma.
Experiment [4] concerns MDA-MB-231 breast.
For experiment [5], the system named is RXF 393 renal.
In experiment [6] the test system is SF-268 CNS.
The subject of experiment [7] is SF-295 CNS.
The test system of experiment [8] is SF-539 CNS.
Experiment [9] relates to UACC-257 melanoma.
For experiment [10], the system named is M14 melanoma.
For experiment [11], the system named is HCT-15 colon.
Experiment [12] concerns HT29 colon.
The subject of experiment [13] is SNB-75 CNS.
Experiment [14] has as its system SNB-19 CNS.
For experiment [15], the system named is PC-3 prostate.
Experiment [16] deals with SK-MEL-5 melanoma.
The subject of experiment [17] is UACC-62 melanoma.
For experiment [18], the system named is SK-MEL-28 melanoma.
Experiment [19] deals with LOX IMVI melanoma.
Experiment [20] relates to U251 CNS.

The panel holds about 83,000 compounds, 20% with a hit somewhere; the sample as a whole holds those more often.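 Percent growth is the endpoint: 0 to 100 indicates growth inhibition (40 means 60% inhibition), 0 means no net growth, and negative values indicate cell death.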 Unmarked numbers belong to inactive results. Calls of active or inactive are those of the source. Rule for the calls: active = growth percent below 10; inactive = the rest.

Eight molecules from PubChem BioAssay (NCI) can be followed below.

Regarding `N=C1S/C(=C/c2ccc(-c3ccc4c(c3)C(=O)NC4=O)o2)C(=O)N1c1ccc(Br)cc1`, the growth was 27.8% in experiment [1]; 21.5% in experiment [2]; 18.3% in experiment [3]; 46.5% in experiment [4]; -28.5% (active) in experiment [5]; 39.3% in experiment [6]. In addition, the growth was 22.1% in experiment [7]; 87.8% in experiment [8]; 47.7% in experiment [9]; 36.7% in experiment [10]; 47.1% in experiment [11]; 21.9% in experiment [12]. The growth in experiment [13] was -3.31% (active); in experiment [14], 106%; in [15], -2.15% (active); in experiment [16], 65.5%; in experiment [17] it was 31.8%; in experiment [18], -19.1% (active).

For the molecule `COc1ccc(/C(C#N)=C/c2ccccc2OC)cc1`, the growth is 68.1% in experiment [1]; 21% in experiment [2]; 19.9% in [3]; 56.2% in [4]; 25.5% in experiment [5]; 60.7% in experiment [6]. In addition, the growth was 22.9% in [7]; 42.2% in experiment [8]; 47.8% in experiment [9]; 20.7% in experiment [10]; 23.8% in [11]; 6.29% (active) in experiment [12]. Also, the growth in experiment [13] is 28.4%; in experiment [14] it was 51.9%; in [15] it was 55.6%; in [16] it was 9.12% (active); in [17], 41.6%; in experiment [19], 37.2%. In addition, in experiment [18], the growth is 51.8%.

With `O=[N+]([O-])c1ccc(/C(=C/c2ccccc2)[n+]2ccccc2)cc1`, the growth in [1] is 127%; in [2], 91.9%; in experiment [3], 125%; in [4] it was 111%; in [5] it was 105%; in [6] it was 128%. In addition, the growth in experiment [7] is 102%; in experiment [8], 107%; in experiment [9], 101%; in experiment [10] it was 114%; in experiment [11] it was 104%; in [12], 106%. Besides, the growth in [13] is 98.7%; in experiment [14], 103%; in [15], 99%; in [16], 103%; in [17], 100%; in experiment [19] it was 105%. For the same molecule, the growth in experiment [18] is 105%.

As to `COc1ccc(C(=O)c2ccccc2CN2C(=O)c3ccccc3C2=O)cc1`, the growth in [1] was 110%; in [2], 96.5%; in [3] it was 98.6%; in experiment [4], 109%; in [5], 107%; in [6] it was 102%. Besides, the growth in [7] is 100%; in experiment [8], 108%; in experiment [9], 104%; in experiment [10] it was 104%; in experiment [11], 112%; in experiment [12], 99.7%. For the same molecule, the growth in [13] was 92%; in experiment [14], 99.6%; in experiment [16] it was 100%; in experiment [17], 97.2%; in [19], 94.3%; in experiment [18] it was 114%.

For `COc1ccc(Cl)cc1Nc1nc(C(F)(F)F)ccc1C(=O)N/N=C/c1cc(OC)c(OC)c(OC)c1`, the growth is 38.4% in experiment [1]; 24.1% in [2]; -6.88% (active) in experiment [3]; -5.79% (active) in [4]; -10.2% (active) in [5]; 8.43% (active) in experiment [6]. Further, the growth was 19.8% in [7]; 17.1% in [8]; 54.8% in [9]; 23.7% in [11]; 32% in experiment [12]; 32.6% in [13]. Besides, the growth was 38.9% in experiment [14]; 16.3% in experiment [20]; 6.2% (active) in experiment [15]; 18.8% in experiment [16]; -48% (active) in [17]; -61.5% (active) in experiment [19]. Further, the growth in experiment [18] is 30.2%.

Consider `COc1ccc(/C=C2\CCCC3=C2N=C2SC(C)=CN2C3c2ccc(OC)cc2)cc1` (configuration not stated), for which the growth in [1] is 107%; in experiment [2], 96.1%; in experiment [3], 80%; in experiment [4], 101%; in experiment [5], 102%; in [6], 116%. The growth in [7] was 106%; in experiment [8], 111%; in experiment [9], 90.9%; in [10] it was 98.8%; in [11], 102%; in experiment [12], 104%. The growth in experiment [13] was 97.7%; in experiment [14], 100%; in experiment [15], 99.9%; in experiment [16], 92.3%; in experiment [18], 96.2%.

In the case of `COC(=O)c1cc2oc(/C=C3/SC(=S)N(N)C3=O)cc2n1Cc1ccccc1`, the growth is 32.7% in experiment [1]; 7.35% (active) in [2]; -69.9% (active) in experiment [3]; 6.49% (active) in experiment [4]; -19.1% (active) in experiment [5]; 46.4% in [6]. Besides, the growth was 68% in experiment [7]; 44.7% in [8]; 49.6% in [9]; 47% in experiment [11]; 63% in experiment [12]; 29.3% in [13]. The growth in experiment [14] was 84.5%; in [20], 45.3%; in [15] it was -3.5% (active); in experiment [16], 45.4%; in experiment [17], 50.6%; in experiment [19], 34.6%. Besides, the growth in experiment [18] was -71.4% (active).

Take `O=C(/C=C/c1cccc(B(O)O)c1)c1cccc(B(O)O)c1`: the growth in [1] was -69.4% (active); in [2], 11.5%; in experiment [3], 26.4%; in [4], -9.31% (active); in experiment [5], -86.7% (active); in experiment [6] it was -28.5% (active). The growth in [7] was -14.6% (active); in [8] it was -30.8% (active); in [9] it was -11% (active); in [10], -56.3% (active); in experiment [11] it was -40.4% (active); in [12], -46.5% (active). The growth in experiment [13] was 45.3%; in experiment [14] it was 43.9%; in experiment [15], 26.1%; in experiment [16] it was 22.1%; in [19], -85.6% (active); in experiment [18] it was -21.4% (active).
